Source: PubChem (several laboratories)
CRFR2-BP antag: antagonists of CRF-binding protein/CRF-R2 receptor complex | actives 0.59% (n = 350,000) | inhibition, % at 11.8 µM | AID 588475 | HEK293 CRF-R2/CRF-BP, CRF-induced calcium fluorescence;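 active = inhibition of the ligand-induced calcium signal above about 50% at the single tested concentration, limit read from the data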
MEKK2mut PB1 HTS: signal of MEK5 binding to mutant human MEKK2 PB1 domain | bead flow cytometry, Alexa488-MEK5 binding to MEKK2 mutant | percent response, % at 10 µM | actives 0.35% (n = 290,000) | AID 1530; in the data active = percent response above about 24%, passing the limit was not always enough
MEKK2wt PB1 HTS: raises or lowers MEK5 binding to wildtype human MEKK2 PB1 domain; Q9Y2U5; bead flow cytometry, Alexa488-MEK5 binding to MEKK2 WT; actives lie on both sides; binding response (% of control), % at 10 µM; actives 1.1% (n = 290,000); in the data active = binding response below about 67% or above about 130%
CRFBP-R2 agonist: agonists of human CRF-binding protein/CRF-R2 receptor complex; actives 0.46% (n = 350,000); HEK293 CRF-R2/CRF-BP, calcium dye fluorescence (FLIPR); percent of saturating CRF peptide response; activation, % at 13.2 µM;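 active = activation of at least 50%, plus an integration ratio under a set limit after plate pattern correction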;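 also: plate controls were neutral control wells without compound for no effect and CRF at EC100 for full effect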
MEKK3 PB1 HTS: raises or lowers MEK5 binding to the human MEKK3 PB1 domain; binding response (% of control), % at 10 µM; bead-based flow cytometry, Alexa488-MEK5 binding to MEKK3; actives lie on both sides; 0 = blocked by unlabeled MEK5, 100 = vehicle; actives 1.4% (n = 290,000); Q99759;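 active = binding response more than 3 SD above or below the average of its plate-row segment, actives on both sides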;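 also: Alexa488 bead fluorescence after subtracting the streptavidin-only scavenger bead signal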
ABCB6 inh MLPCN: human ABCB6 transporter inhibition. Q9NP58. K562-ABCB6 porphyrin accumulation, flow cytometry, 1 h; active compounds read low. fluorescence ratio to DMSO, % at 10 µM. actives 0.19% (n = 360,000);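 active = fluorescence ratio to DMSO below 75%, the collection mean minus 3 SD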;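 also: signal is porphyrin accumulated inside mitochondria; 100% equals median channel fluorescence of DMSO control wells; lower ratio means ABCB6 inhibition with less porphyrin fluorescence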
Target sequence (Q9NP58 whole entry, looked up): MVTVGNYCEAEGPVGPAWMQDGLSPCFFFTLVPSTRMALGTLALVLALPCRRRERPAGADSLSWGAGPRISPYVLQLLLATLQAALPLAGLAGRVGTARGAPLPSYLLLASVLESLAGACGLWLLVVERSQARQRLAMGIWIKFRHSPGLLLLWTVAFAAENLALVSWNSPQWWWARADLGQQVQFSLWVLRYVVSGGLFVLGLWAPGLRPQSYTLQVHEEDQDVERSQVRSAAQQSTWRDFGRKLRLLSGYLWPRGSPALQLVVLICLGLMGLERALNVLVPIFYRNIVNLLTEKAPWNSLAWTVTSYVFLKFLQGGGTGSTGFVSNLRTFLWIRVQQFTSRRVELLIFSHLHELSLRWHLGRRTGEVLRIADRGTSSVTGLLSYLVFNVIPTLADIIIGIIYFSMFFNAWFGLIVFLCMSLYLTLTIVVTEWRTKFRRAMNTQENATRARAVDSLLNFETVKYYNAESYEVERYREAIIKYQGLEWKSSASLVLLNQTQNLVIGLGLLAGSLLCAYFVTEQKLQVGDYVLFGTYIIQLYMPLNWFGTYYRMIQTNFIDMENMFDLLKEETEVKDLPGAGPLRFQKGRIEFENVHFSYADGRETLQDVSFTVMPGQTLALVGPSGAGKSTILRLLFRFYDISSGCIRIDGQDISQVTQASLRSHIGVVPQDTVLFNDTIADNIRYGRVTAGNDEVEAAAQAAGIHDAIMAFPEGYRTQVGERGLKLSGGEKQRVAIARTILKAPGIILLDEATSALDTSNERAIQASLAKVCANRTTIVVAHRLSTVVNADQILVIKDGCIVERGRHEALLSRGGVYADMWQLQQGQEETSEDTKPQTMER
MEKK2wt confirm: raises or lowers MEK5 binding to wildtype human MEKK2, retest | actives 2.4% (n = 5,900) | AID 1892 | binding response (% of control), % at 10 µM | shares compounds with MEKK3 PB1 HTS | bead flow cytometry, Alexa488-MEK5 binding to MEKK2 WT; actives lie on both sides; in the data active = binding response below about 16% or above about 210%; inactive = in between
MEKK2mut confirm: signal of MEK5 binding to mutant human MEKK2, retest; shares compounds with MEKK3 PB1 HTS; bead flow cytometry, Alexa488-MEK5 binding to MEKK2 mutant; percent response, % at 10 µM; actives 2% (n = 5,900); in the data active = percent response mostly above about 71%, no sharp cut-off; inactive = mostly below about 38%;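 also: higher means compound restores mutant binding toward wildtype level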
MEKK3-MEK5 inh: confirmation of inhibitors of MEK5 binding to human MEKK3; shares compounds with MEKK3 PB1 HTS; bead flow cytometry, Alexa488-MEK5 binding to MEKK3; active compounds read low; binding response (% of control), % at 10 µM; actives 1.8% (n = 5,900); AID 1894;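 active = binding response below 72% of control, or above a set upper limit, though filed actives all read lower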;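 also: 100% = DMSO only wells and 0% = binding blocked by excess unlabeled MEK5; lower values mean stronger disruption of MEK5 binding to MEKK3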
Active calls of the source: *; nt = not tested or not shown; [ ] = dose if it differs, or a comment. Shown are actives, neighbours in structure and some others; about 2.9% of the full set was active somewhere.

SMILES	CRFR2-BP antag	MEKK2mut PB1 HTS	MEKK2wt PB1 HTS	CRFBP-R2 agonist	MEKK3 PB1 HTS	ABCB6 inh MLPCN	MEKK2wt confirm	MEKK2mut confirm	MEKK3-MEK5 inh
CS(=O)(=O)N1N=C(c2ccccc2)CC1c1ccc2c(c1)OCO2 (stereo not drawn)	-2	nt	nt	2	20*[inhibitor]	590	67	-22	68*
CCN(Cc1ccccc1)S(=O)(=O)c1ccc(C(=O)N(CCCN(C)C)c2nc3c(F)cccc3s2)cc1	-18	43*	190*	1	110	102	203	39	106
Cc1ccc2c(Cl)c(C)c(N3CCOCC3)nc2n1	-13	nt	nt	1	nt	98	nt	nt	nt
COc1ccc(Cl)cc1NS(=O)(=O)c1cccc(C(=O)NC2CCN(Cc3ccccc3)CC2)c1	-24	nt	nt	1	nt	93	nt	nt	nt
C=CCn1c(CCn2c3ccccc3c3ccccc32)n[nH]c1=S	-20	-2	100	2	102	99	nt	nt	nt
CCCCc1n[nH]c(=S)n1Cc1ccc(C)cc1	-5	-17	65	-3	48*[inhibitor]	97	104	2	106
O=[N+]([O-])c1cccc(-c2ccc(/C=N/Nc3nc(N4CCCCC4)nc(N4CCCCC4)n3)o2)c1	6	-17	79	-1	79	97	nt	nt	nt
CS(=O)(=O)Nc1ccc(C2=NN(C(=O)c3ccco3)C(c3ccccc3)C2)cc1 (stereo not drawn)	-15	-2	97	0	97	93	nt	nt	nt
CC(=O)Nc1nc(NC(=O)/C=C/c2ccccc2)n(-c2ccccc2)n1	9	2	105	2	140*	100	104	-3	104
COc1ccc(C2/C=C\CN(C(=O)NC34CC5CC(CC(C5)C3)C4)CC(=O)N2Cc2ccc(F)cc2)cc1 (stereo not drawn)	-1	2	147*	5	123	95	96	-1	102
CCN(CC)S(=O)(=O)c1cc(NC(=O)c2cccc(N3C(=O)CCC3=O)c2)ccc1Cl	-3	nt	nt	-1	nt	98	nt	nt	nt
CC(=O)c1ccc(N=C2C(=O)Nc3ccccc32)cc1	23	-8	20*[inhibitor]	0	56*[inhibitor]	103	96	-11	95
CC1C(=O)N2CCCc3cc(NC(=O)CC(C)(C)C)cc1c32 (stereo not drawn)	-3	0	102	0	104	98	nt	nt	nt
CNC(=O)OCc1ncn(-c2ccccc2)c1COC(=O)NC	nt	nt	nt	nt	nt	99	nt	nt	nt
O=C(Nc1ccc(SC(F)F)cc1)C12CCC(CC1)C2	-52	0	104	-1	134*	99	78	-13	87
CC(C)C(C(=O)Nc1ccc(N2CCOCC2)cc1)N1C(=O)c2ccccc2C1=O (stereo not drawn)	-13	-25	-2.0*[inhibitor]	-1	2.0*[inhibitor]	106	107	7	103
COc1ccc(C(=O)N2CCN=C2SC)cc1	18	10	100	1	99	96	nt	nt	nt
CC(C)N(C(=O)CSc1nnc(Cc2csc(Nc3ccccc3)n2)o1)C(C)C	-13	-2	90	-3	75*[inhibitor]	96	108	5	105
COc1cc(-c2nnn(CC(=O)NC3CCS(=O)(=O)C3)n2)ccc1OCc1ccccc1 (stereo not drawn)	-15	-24	0.0*[inhibitor]	-2	0.0*[inhibitor]	87	105	1	106
NC(=O)COC(=O)c1ccc(-c2ccccc2)cc1	6	-6	91	-1	101	96	nt	nt	nt
COc1ccccc1Nc1nc(NCc2ccco2)c2ccccc2n1	-6	42	177*	-1	117	97	149	23	106
CC(C)Cc1ccc(C(C)NC(=O)Cc2ccc(S(=O)(=O)N3CCOCC3)s2)cc1 (stereo not drawn)	-11	nt	nt	8	nt	99	nt	nt	nt
Cc1cccc(N2CC(C(=O)Nc3ccc(N4CCOCC4)cc3)CC2=O)c1C (stereo not drawn)	-9	nt	nt	-4	nt	107	nt	nt	nt
O=C(NC(=S)Nc1cccc(NC(=S)NC(=O)c2ccccc2)c1)c1ccccc1	-2	nt	nt	1	nt	108	nt	nt	nt
COc1cccc(-n2c(C)n[nH]c2=O)c1	8	-14	3.0*[inhibitor]	0	3.0*[inhibitor]	101	102	5	100
SMILES	CRFR2-BP antag	MEKK2mut PB1 HTS	MEKK2wt PB1 HTS	CRFBP-R2 agonist	MEKK3 PB1 HTS	ABCB6 inh MLPCN	MEKK2wt confirm	MEKK2mut confirm	MEKK3-MEK5 inh
COC(=O)c1ccc(NC(=O)c2ccc(NC(=O)c3ccco3)cc2)cc1	1	-4	94	0	99	96	nt	nt	nt
COc1ccccc1C1CCN(Cc2ccc(Cl)cc2Cl)CC1	7	-4	110	3	103	97	nt	nt	nt
CC(=O)Nc1ccc(-c2ccnc3c2CC(C)(C(=O)Nc2ccccc2)O3)cc1 (stereo not drawn)	nt	nt	nt	nt	nt	120	nt	nt	nt
COc1ccc(NC(=S)NN2C(C)CCCC2C)cc1 (stereo not drawn)	14	3	114	-3	111	98	nt	nt	nt
COc1ccc(NC(=O)CCNC(=O)C2CCN(S(=O)(=O)c3ccccc3)CC2)cc1OC	-8	nt	nt	-1	nt	97	nt	nt	nt
Cc1cc(Nc2cccc(Cl)c2)nc(-c2ccccc2O)n1	-10	11	121	5	103	101	nt	nt	nt
COC(=O)[C@@H](NCc1cccc(CN[C@H](C(=O)OC)c2ccccc2)c1)c1ccccc1	0	8	163*	-1	107	100	91	-7	93
COc1ccccc1Nc1nc(NCCCN(C)C)nc(N)c1[N+](=O)[O-]	4	47	145*	-1	111	92	144	29	103
OC(CNCc1ccco1)Cn1c2ccc(Br)cc2c2cc(Br)ccc21 (stereo not drawn)	-32	47*	216*	-1	111	103	184	41	98
FC(F)(F)c1cc(-c2ccccc2)nc(NCc2cccnc2)n1	-16	-10	-1.0*[inhibitor]	0	1.0*[inhibitor]	96	97	-7	99
COC(=O)C1=C(C)N(Cc2ccccc2)C(=NCc2ccccc2)N[C@H]1c1cccc(F)c1	-5	35*	137*	4	109	101	132	27	106
